Results as given in PubChem BioAssay AID588676 (Johns Hopkins Ion Channel Center, 2011).
Screen size: about 310,000 compounds; about 3,900 (1.3%) were called active.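 The calls were made as follows: active = calcium-response B-score plate-corrected more than 3 library SD below zero, starting fluorescence within 5 deviations, no agonist response on first addition; inactive = the rest.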 The full list was thinned out, with actives kept by preference.

The compounds below were run against Mas-related G-protein coupled receptor member X1 (Homo sapiens) (UniProt Q96LB2) (assay: blockade of BAM8-22-evoked MrgX1 calcium response – HEK293 cells, Fluo-4 calcium flux, primary screen (AID 588676;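 as to B-score: peak minus trough fluorescence over baseline after final BAM8-22 challenge near maximal dose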)). Details: Fluo-4, BAM8-22 antagonism, at 10 µM; active compounds read low.
Chain of Mas-related G-protein coupled receptor member X1 (Homo sapiens) (Q96LB2 whole entry, looked up): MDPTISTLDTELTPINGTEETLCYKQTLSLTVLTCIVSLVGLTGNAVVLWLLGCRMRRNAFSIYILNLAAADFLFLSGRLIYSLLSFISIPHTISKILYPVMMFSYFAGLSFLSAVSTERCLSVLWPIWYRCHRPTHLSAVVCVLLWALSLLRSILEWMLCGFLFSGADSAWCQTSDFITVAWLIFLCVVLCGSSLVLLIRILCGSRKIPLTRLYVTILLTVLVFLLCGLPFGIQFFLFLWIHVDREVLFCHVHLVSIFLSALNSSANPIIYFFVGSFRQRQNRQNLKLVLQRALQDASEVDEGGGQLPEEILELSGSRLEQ

B-score, inactive:
Cn1c(NC(=O)c2ccco2)c(-c2ccccc2Cl)c(=O)c2ccccc21
COc1cc2c(cc1OC)C(C(C)C)=NC(C)(C)C2
COc1cc(OC)c(OC)cc1/C=N/Nc1ncnc2c1[nH]c1ccc(C)cc12
CN(c1ccccc1)S(=O)(=O)c1ccc(Cl)c(C(=O)OCC(=O)N2CCOCC2)c1
Cc1cc(=O)oc2cc(NC(=O)C(C)Oc3ccccc3)ccc12 (stereo unspecified)
CCCCCCn1c(CN2CCCC(C)C2)nc2c1c(=O)n(C)c(=O)n2C (stereo unspecified)
O=c1[nH]snc1-c1c(Cl)cccc1Cl
CCOc1ccc(NC(=O)c2ccc(NC(=O)COC(=O)c3ccc(NC(=O)CC#N)cc3)cc2)cc1
COc1ccc(C(C)NC(=S)NC2CCCCC2)cc1OC (stereo unspecified)
COc1ccccc1CNC(=O)C1CCN(S(=O)(=O)c2ccc3c(c2)OCCO3)CC1
Cc1c(C(=O)NCC(c2ccco2)N2CCCC2)oc2ccc(Cl)cc12 (stereo unspecified)
O=S(=O)(ON(c1ccccc1)S(=O)(=O)c1ccccc1)c1ccccc1
Cc1ccc(S(=O)(=O)N2CCN(S(=O)(=O)N3CCOCC3)CC2)cc1
CC(Oc1ccccc1F)C(=O)NN (stereo unspecified)
CCOC(=O)C1=C(O)/C(=C/c2ccc(OCC(=O)Nc3ccc(C)cc3)cc2)N=C1C
CC(C)(C)c1ccc(/C=C2\Oc3c(ccc(O)c3CN3CCN(CCO)CC3)C2=O)cc1
CN(C)CCCn1c(=O)n(Cc2ccccc2)c(=O)c2c3c(sc21)CCCCC3
COc1ccc(C(=O)N2CCC(C(=O)Nc3cccc(C)c3)CC2)cc1OC
COc1ccc(NS(=O)(=O)c2cc(NC(=O)CC(=O)c3ccc([N+](=O)[O-])cc3)ccc2C)cc1
O=[N+]([O-])c1ccc(N2CCN(S(=O)(=O)c3ccccc3)CC2)cc1N1CCc2ccccc2C1
CCCCC1(C(=O)OCC)NC(c2ccc(O)cc2)C2C(=O)N(c3ccccc3)C(=O)C21 (stereo unspecified)
Cc1ccc2cc(CN(c3ccc(C)c(C)c3)S(C)(=O)=O)c(=O)[nH]c2c1
CC(=O)C1C(c2cccc(Oc3ccccc3)c2)NC(=O)NC1(O)C(F)(F)F (stereo unspecified)
CCCCN(CC)CCNC(=O)c1[nH]c(C)c(C(C)=O)c1C
Clc1ccc(CSc2nnc3c(n2)[nH]c2ccccc23)cc1
Cn1cccc1Cc1nnc(SCC(=O)NCc2ccc3c(c2)OCO3)n1CCc1ccccc1
C=CCSc1nsc(NC(=O)Nc2cccc(C(C)=O)c2)n1
O=S(=O)(Nc1ccccc1Cl)c1cccc2nsnc12
Cc1nnc(SCC(=O)Nc2ccc(S(=O)(=O)Nc3ccc(Cl)nn3)cc2)s1
O=C1CCC(C(=O)N2CCN(c3ccccc3Cl)CC2)CN1CC1CCCCC1 (stereo unspecified)
Cc1cc(C)cc(NC(=O)C2CCN(c3nc(C)cc(C)n3)CC2)c1
C=CCOc1cccc(CNCc2cccnc2)c1
CCCCN(C)CCC(=O)Nc1ccc(Cl)cc1
Cc1ccc2oc(=O)c3cnn(CC(=O)N4CCCCCC4)c3c2c1
O=Cc1ccc(OCc2cn3ccccc3n2)cc1
COc1cc(CCC(=O)N2CCN(c3ccccc3Cl)CC2)cc(OC)c1OC
O=C(NNc1ccccc1Cl)C(O)(c1cccc(C(F)(F)F)c1)c1cccc(C(F)(F)F)c1
CC(NC(=O)CNC(=O)Cc1cccc2ccccc12)c1ccc(S(N)(=O)=O)cc1 (stereo unspecified)
Cc1cc(NC(=O)COC(=O)c2ccc(F)c(S(=O)(=O)N3CCOCC3)c2)no1
COc1ccc(CN2CCN(C(=O)CCC(=O)Nc3nnc(C(C)C)s3)CC2)cc1F
COc1cc(C)c(Cl)cc1S(=O)(=O)n1ccnc1
Cc1c(C=O)c2ccccn2c1C(=O)c1ccncc1
O=C(/C=C/c1ccc(N2CCOCC2)cc1)c1ccccc1
CC(NC(=O)c1ccccc1F)c1cccc2ccccc12 (stereo unspecified)
O=C(COc1ccccc1F)NC1CC1
CCN1C(=O)[C@H]2[C@@H](c3ccc(SC4CCCCC4)c(OC)c3)N[C@@](Cc3ccccc3)(C(=O)OC)[C@H]2C1=O
COCCN(Cc1cc2cc3c(cc2nc1Cl)OCO3)C(=O)c1cccc(C)c1
Cc1cc(C)cc(N(CC(=O)NC2CCCC2)C(=O)CCC(=O)Nc2nccs2)c1
CCC(=O)NCc1cc(-c2nn(C)c(=O)c3ccccc23)ccc1OC
CCCCN(C1CCS(=O)(=O)C1)S(=O)(=O)c1ccc(C(C)C)cc1 (stereo unspecified)
Cc1ccccc1NC(=O)C(C)c1ccc(-c2ccccc2)c(F)c1 (stereo unspecified)
O=C(C1CCN(Cc2ccc(Cl)cc2)CC1)N1CCN(Cc2ccc3c(c2)OCO3)CC1
CCc1ccc(OC(C)C(=O)Nc2ccc(S(=O)(=O)Nc3cc(C)on3)cc2)cc1 (stereo unspecified)
CCOc1ccc(S(=O)(=O)NCCC(=O)N2CCCCCCC2)cc1
Cc1c(Cl)cccc1NC(=O)NCCCN1CCCC1=O
Cc1cc(F)ccc1S(=O)(=O)Nc1ncnc2scc(-c3ccc(F)cc3)c12
CC(C)CC(O)C1CCN(C(=O)CCc2nnc(-c3ccc4c(c3)OCO4)o2)CC1 (stereo unspecified)
O=C(Nc1ccc(Cl)cc1)c1cc2nc(C3CC3)cc(C(F)(F)F)n2n1
CC1(C)CC(=O)C=C(N2CCCC2)C1
Cc1ccc(C(=O)OC2=CC(=O)CC(C)(C)C2)cc1
CCSc1sc(CC)cc1C=O
COc1cc(C(=S)N2CCOCC2)cc(OC)c1OC(=O)c1cc([N+](=O)[O-])c(C)c([N+](=O)[O-])c1
Cc1cc2oc(=O)cc(CN3CCN(S(=O)(=O)c4cccs4)CC3)c2cc1C(C)C
CCOC(=O)c1sc(NC(=O)CSc2nnc(-c3ccco3)o2)c(C(=O)OCC)c1C
Cc1ccc(S(=O)(=O)NCCSc2ccccc2)cc1[N+](=O)[O-]
COc1ccc(C(=S)Nc2ccccc2)cc1
O=C(CSc1nnnn1-c1ccccc1)NCc1ccco1
CCc1ccc(C(=O)NC(=S)Nc2ccccc2N2CCOCC2)cc1
O=C(NCC1CCCO1)c1ccccc1-c1nc(-c2ccccc2Cl)no1 (stereo unspecified)
CN1CCN(c2ccccc2NC(=O)COc2ccc(C3CCCCC3)cc2)CC1
CC1CCC(NC(=O)CN(C)S(=O)(=O)c2ccc3c(c2)c(=O)n(C)c(=O)n3C)CC1 (stereo unspecified)
CC1(C)Cc2cccc(OCC(=O)Nc3nccs3)c2O1
COc1ccc(/C=N/NC(=O)C2CC2)c(OC)c1OC
Cc1cc(N2CCOCC2)nc2ccc(NC(=S)N3CCN(Cc4ccccc4)CC3)cc12
NC(N)=NCCCc1cn(CC(=O)N2CCNCC2)nn1
FC(F)(F)c1cc(-c2ccco2)nc(NCc2ccc(Cl)cc2)n1
COc1ccc(NS(=O)(=O)c2ccc(F)cc2F)cn1
CCOCCCNC(=O)C1(O)c2cc(Br)ccc2NC(=O)N1c1ccc(C)c(C)c1 (stereo unspecified)
O=C(CSc1nc2ccc([N+](=O)[O-])cc2[nH]1)c1ccc(Cl)cc1
COc1ccc(/C=C2\SC(=S)N(CCC(=O)Nc3ccccn3)C2=O)cc1OC
COCCOC(=O)C1=C(C)NC(=O)NC1c1cc2c(cc1Br)OCO2 (stereo unspecified)

B-score, active:
COC(=O)c1c(NC(=O)c2c(Cl)cnn2C)sc(C)c1C -4.74
N#CC1=C(N)Oc2c(sc3ccccc23)C1c1ccco1 (stereo unspecified) -4.64
N#Cc1ccc(OCc2nnc(-c3ccc([N+](=O)[O-])cc3)o2)cc1 -5.3
CCOc1ccccc1C1CC(c2ccc(Cl)cc2)Nc2nc(N)nn21 (stereo unspecified) -7.74
FC(F)Oc1ccc(NC(=S)NCc2ccco2)cc1Cl -4.6
O=C(Cc1ccccc1)Nc1cccc(C(=O)N/N=C/c2ccco2)c1 -18.1
CCCCCC(=O)N1CCN(S(=O)(=O)c2ccc3c(c2)OCCCO3)CC1 -12
Oc1c(Cl)cc(Cl)c(Cl)c1Cc1c(O)c(Cl)cc(Cl)c1Cl -8.06
Cc1ccc(C(=O)COC(=O)CCN2C(=O)C3C4CC(C(Br)C4Br)C3C2=O)cc1 (stereo unspecified) -9.31
O=C1CCCc2c1nc(-c1cccc(Cl)c1)n2O -7.62
C(=N\n1cnnc1)/c1cccnc1 -4.63
O=C1CCCN1CCCNC(=S)Nc1ccc(F)c(Cl)c1 -4.94
COc1ccc(S(=O)(=O)N2CCN(C(=O)NC3CCCCC3)CC2)cc1 -4.64
O=C(O)c1ccc2c(c1)C(=O)N(c1ccc(/C=C/C(=O)c3ccccc3)cc1)C2=O -6.62
Cc1cc(=O)oc2cc(NC(=O)C3CC(=O)N(Cc4ccccc4)C3)ccc12 (stereo unspecified) -7.83
CC1=NN(c2ccccc2)C(=O)C1C(=O)c1ccc([N+](=O)[O-])cc1 (stereo unspecified) -4.73
Cc1ccc(S(=O)(=O)N2CCN(C(=O)c3ccccc3-c3nc4ccccc4s3)CC2)c(C)c1 -4.66
COc1cc(C2/C(=C(\O)c3ccc4c(c3)CC(C)O4)C(=O)C(=O)N2Cc2ccco2)ccc1O (stereo unspecified) -5.81
Cn1cccc1C(=O)NNC(=O)COc1ccc(Br)cc1 -5.34
Cc1nccn1CCC1CCCCN1C(=O)CCc1nnc(-c2ccsc2)o1 (stereo unspecified) -4.86
